Reference: PubChem BioAssay (Tox21)
Inconclusive results are not listed. A call without a number means that no potency is given here. Active and inactive are the calls of the source. Calls come from the whole dose curve.

assay: qHTS assay to identify small molecule agonists or antagonists of the thyroid stimulating hormone receptor (TSHR) signaling pathway - wild type cell line counter screen (AID 1259384); conditions: HEK293 wild type, cAMP HTRF counter-screen; series mostly up to 92.4 µM; cAMP activity change: at the top concentration
Outline: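 Wild-type Hek293 cells, 800/well, 18 h at 37C, then compound with Ro20-1724 for 30 min RT. cAMP by HTRF (cAMP-d2/anti-cAMP cryptate), 1 h RT, fluorescence read. 15 concentrations, triplicates.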

SMILES	cAMP activity change	Potency
CC1COc2c(N3CCN(C)CC3)c(F)cc3c(=O)c(C(=O)O)cn1c23 (centres undefined)	-1.84% [at 42.5 µM, active compounds read high] (inactive)	–
CCc1ccc(C(c2ccc(CC)cc2)C(Cl)Cl)cc1	–	inactive
O=C(O)CP(=O)(O)O	-7.19% [at 42.5 µM, active compounds read high] (inactive)	–
CCn1cc(C(=O)O)c(=O)c2cc(F)c(N3CCNC(C)C3)c(F)c21 (centres undefined)	0.654% [at 42.5 µM, active compounds read high] (inactive)	–
c1ccc2c(c1)-c1cccc3c1c-2cc1ccccc13	–	inactive
NCCO	–	inactive
CCCCCCCCCCCCCC[P+](CCCC)(CCCC)CCCC	–	inactive
O=C(O)c1cn(-c2ccc(F)cc2)c2cc(N3CCNCC3)c(F)cc2c1=O	–	inactive
CCCCC/C=C/CC1CC(=O)OC1=O (centres undefined)	1.9% (inactive)	–
CCCC(=O)c1ccccc1	0.0236% (inactive)	–
Cc1cc(C2(c3cc(C)c(O)cc3C)OS(=O)(=O)c3ccccc32)c(C)cc1O	-7.74% (inactive)	–
O=C(OCc1ccccc1)c1ccc(O)cc1	–	inactive
CCC(C)(Oc1ccc(C2(c3ccc(OC(C)(CC)C(=O)O)cc3)CCCCC2)cc1)C(=O)O (centres undefined)	-0.0079% [at 42.5 µM, active compounds read high] (inactive)	–
CCc1cc(C(C)(C)C)c(O)c(C(C)(C)C)c1	–	inactive
CC(=O)CC(C)=O	1.63% (inactive)	–
NCCCCCC(=O)O	3.51% [at 42.5 µM, active compounds read high] (inactive)	–
NNCCc1ccccc1	–	inactive
Nc1nc2ccccc2[nH]1	–	inactive
O=C(Oc1ccccc1)c1ccccc1O	–	inactive
CC(C)(c1ccccc1)c1ccc(Nc2ccc(C(C)(C)c3ccccc3)cc2)cc1	–	inactive
NC(N)=NC(=O)Cc1c(Cl)cccc1Cl	-4.81% [at 42.5 µM, active compounds read high] (inactive)	–
COc1cc(C(=S)N2CCOCC2)ccc1O	9.09% [at 42.5 µM, active compounds read high] (inactive)	–
CCCNC(C)C(=O)Nc1ccccc1C (centres undefined)	0.403% [at 42.5 µM, active compounds read high] (inactive)	–
CC(=O)O[C@]1(C(C)=O)CC[C@H]2[C@@H]3C[C@H](C)C4=CC(=O)CC[C@]4(C)[C@H]3CC[C@@]21C	–	inactive
